From PubChem
Compounds with a hit are over-represented: about 1.5% of the library has one in this group of screens.
TLR4-MyD88 BLA: TLR4-MyD88 interaction inhibition in cells; O00206+Q99836; HeLa CL3-4 TLR4/MyD88 BLA complementation, FRET ratio; inhibition, % at 8.4 µM; hit rate 0.18% among 200,000; AID 861; in the data active = inhibition above about 25%;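 note: 0% = vehicle and 100% = reference inhibitor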
NTR1 agonist: NTR1 (human) agonism. NTR1-U2OS beta-arrestin-GFP spot imaging, agonist mode. activation, % at 20 µM. hit rate 0.17% among 330,000;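 active = activation at or above 40% of the spot to cytoplasm intensity ratio, with at least 20 cells analyzed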;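 note: 0% = DMSO without peptide and 100% = 100 nM NTR1 peptide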
Target sequence (P30989 whole entry, looked up): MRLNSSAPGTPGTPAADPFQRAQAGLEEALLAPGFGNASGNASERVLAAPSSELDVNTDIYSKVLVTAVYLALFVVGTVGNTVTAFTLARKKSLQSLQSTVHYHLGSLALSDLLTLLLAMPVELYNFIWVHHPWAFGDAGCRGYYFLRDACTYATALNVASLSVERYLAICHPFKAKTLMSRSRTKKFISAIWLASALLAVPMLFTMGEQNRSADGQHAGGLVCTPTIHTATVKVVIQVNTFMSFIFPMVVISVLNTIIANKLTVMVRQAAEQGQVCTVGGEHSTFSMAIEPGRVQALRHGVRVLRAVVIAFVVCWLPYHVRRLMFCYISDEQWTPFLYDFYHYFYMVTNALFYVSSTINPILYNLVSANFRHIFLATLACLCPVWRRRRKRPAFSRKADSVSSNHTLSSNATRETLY
Beta2AR agonist: agonists of human beta-2 adrenergic receptor inducing internalization | Am2.2-beta2AR cells, FAP receptor internalization, flow cytometry | response, % (concentration not given with the values) | hit rate 0.43% among 340,000;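 active = response above a set limit, near 3 SD of response in nonfluorescent compounds, cut at about 42% in these data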
NOD2-RIPK2 inh: NOD2-RIPK2 protein interaction inhibition; AID 624267; inhibition, % at 4.98 µM; hit rate 0.38% among 360,000; CHO BLA complementation NOD2-RIPK2, CCF4 ratio; in the data active = inhibition above about 21%;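 note: 0% = vehicle only and 100% = reference blocker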
ABHD5 PLIN5 PPI: blocks binding of human ABHD5 to perilipin-5; Q00G26+Q8WTS1; Split G. princeps luciferase complementation, luminescence, 4 h; inhibition, % at 4 µM; hit rate 0.78% among 360,000; AID 602281;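 active = inhibition above the mean inhibition across every tested compound plus 3 SD, cut at about 22% in these data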;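 note: 0% = DMSO only wells and the 100% control is not disclosed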
TLR9-MyD88 inh: TLR9-MyD88 interaction inhibition. Q9NR96+Q99836. AID 504734. CHO BLA complementation TLR9-MyD88, CCF4 FRET ratio. hit rate 0.21% among 340,000. inhibition, % at 4.98 µM;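 active = inhibition above the mean over all tested compounds plus 3 SD, cut at about 21% in these data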;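 note: 0% = DMSO only wells and 100% = clavulanate BLA inhibitor control wells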
ABHD5-PLIN5 conf: ABHD5-PLIN5 interaction inhibition, confirmed. shares compounds with ABHD5 PLIN5 PPI. biochemical ABHD5-PLIN5 interaction, luminescence. inhibition, % at 4 µM. hit rate 67% among 2,200; in the data active = inhibition above about 23%;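 note: 0% = DMSO vehicle wells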
HNF4 counter: active in HNF4 split-luciferase counter-screen for ABHD5-PLIN5 inhibitors. shares compounds with ABHD5 PLIN5 PPI. HNF4 dimerization, luminescence, biochemical. inhibition, % at 4 µM. hit rate 77% among 2,200. AID 651674;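 active = mean inhibition across replicate wells exceeding the computed hit threshold, cut at about 13% in these data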;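 note: light from luciferase halves that rejoin when HNF4 fusion proteins dimerize; 0% = DMSO only wells and the 100% control is not given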
Numbers without * were called inactive; / = no result given.

SMILES | TLR4-MyD88 BLA | NTR1 agonist | Beta2AR agonist | NOD2-RIPK2 inh | ABHD5 PLIN5 PPI | TLR9-MyD88 inh | ABHD5-PLIN5 conf | HNF4 counter
CN1CCN(c2nc(-c3ccccc3)c3cc(Cl)ccc3n2)CC1 | 1 | 7 | 4 | 8 | 14 | -15 | / | /
COc1cccc(C(O)c2nc(-c3ccccc3)cs2)c1 (centres undefined) | / | / | / | -3 | 9 | / | / | /
COCc1ccc(CN2CCCC(C(=O)Nc3ccccc3-c3ccc(OC)cc3)C2)o1 (centres undefined) | / | 6 | 4 | -10 | 0 | -3 | / | /
CSCCC(c1nc2ccccc2[nH]1)n1c(=O)c(-c2ccco2)nc2ccccc21 (centres undefined) | / | / | / | 1 | 34* | / | 34* | 40*
Fc1cccc(Cc2c(-c3ccco3)nc3c(Cl)cc(C(F)(F)F)cn23)c1 | / | / | / | -8 | 53* | / | 70* | 83*
CCCCCCCCN1C(=O)[C@H](CC(=O)NCc2ccc(C)o2)C[C@@]2(C(=O)OCC)CCC=C12 | / | / | / | -3 | 31* | / | 28* | 16*
CC(C)C(=O)N1CCC1(C)C(=O)NCc1ccc(F)cc1Cl (centres undefined) | / | / | / | 5 | -6 | / | / | /
CC1=CC(C)(C)Nc2ccc(OC(=O)c3cccnc3)cc21 | 18 | -1 | 11 | 10 | 78* | 5 | 97* | 72*
COc1ccc(CN2C(=O)C(CC(=O)NCc3cccc4ccccc34)CC(C(=O)N(C(C)C)C(C)C)=C2C)cc1 (centres undefined) | / | / | / | 5 | 3 | / | / | /
CC(=O)C(C(C)=O)C1(O)C(=O)c2ccccc2C1=O | -14 | 2 | 6 | 3 | 41* | 4 | 4 | 11
NS(=O)(=O)c1ccc(N2CCCCCC2)c([N+](=O)[O-])c1 | -10 | -1 | -4 | -3 | 74* | / | 2 | 13*
Nc1[nH]c(C(=O)c2ccccc2)c(-c2ccc(Cl)cc2Cl)c1C(=O)NCCc1c[nH]c2ccccc12 | / | / | / | 4 | -2 | / | / | /
COC(=O)c1ccccc1OCc1cc(=O)oc2ccc(C)cc12 | / | / | / | -14 | 0 | / | / | /
CC1(c2ccc([N+](=O)[O-])cc2)Nc2ccccc2S1 (centres undefined) | / | 3 | -2 | 0 | 35* | -5 | -5 | -9
CC(C)(C)N1C(=O)c2ccccc2NC(=O)C1C(=O)NCCc1ccccc1F (centres undefined) | / | / | / | -5 | 7 | / | / | /
C#CCN(C[C@@H]1[C@@H](OC(=O)Nc2cccs2)[C@@H](OC(=O)Nc2cccs2)Cn2c(=O)ccc(=O)n21)S(=O)(=O)c1ccc(C)cc1 | / | / | / | -9 | 61* | -13 | 87* | 50*
CCCCN(C)c1c(C)nc2ccc(C(=O)NCCOc3ccc(OC)cc3)cn12 | / | / | / | 6 | 3 | / | / | /
COc1ccccc1Cc1c(-c2cccc(Br)c2)nc2c(C)cc(Br)cn12 | / | / | / | 3 | -9 | / | / | /
COc1ccc(-c2nc3c4c(ncn3n2)-c2ccccc2CC42CCCC2)cc1 | 3 | -2 | 9 | 4 | 0 | 8 | / | /
O=C(/C=C/c1ccc(Br)cc1)c1ccco1 | 10 | 24 | 16 | -4 | 79* | -8 | 99* | 99*
Oc1ccc2sc(-c3ccccc3O)c(-c3ccc(OCCN4CCCCC4)cc3)c2c1 | / | / | / | 11 | 27* | / | 18 | /
CNc1ccc(Br)cc(C(=O)/C=C/c2cccc(OC)c2)c1=O | 2 | 5 | 16 | 2 | 30* | 1 | 65* | 49*
O=C(O)c1ccccc1C(=O)c1ccc(-c2ccccc2)cc1 | / | -1 | -3 | -10 | 0 | -5 | / | /
Cc1[nH]c(=O)c(C#N)c2c1CCCC2 | 2 | 3 | -3 | -12 | 1 | -17 | / | /
O=C(/C=C/c1ccco1)N1CCN(S(=O)(=O)/C=C/c2ccccc2)CC1 | -11 | 1 | -1 | 3 | 29* | 0 | 24* | 46*
SMILES | TLR4-MyD88 BLA | NTR1 agonist | Beta2AR agonist | NOD2-RIPK2 inh | ABHD5 PLIN5 PPI | TLR9-MyD88 inh | ABHD5-PLIN5 conf | HNF4 counter
OC1c2c(F)cccc2N=C2CCCCN21 (centres undefined) | / | / | / | -13 | 3 | / | / | /
CC(=O)Nc1ccc(-c2ccnc3c2CC(C)(C(=O)Nc2cccc(Oc4ccccc4)c2)O3)cc1 (centres undefined) | / | / | / | -2 | 9 | / | / | /
CC1OC(CC(=O)O)CC2=C1C(=O)c1c(O)cccc1C2=O (centres undefined) | / | / | 75* | 78* | 99* | 0 | 4 | 5
CCNc1ccc(Br)cc(C(=O)/C=C/c2ccc3c(c2)OCO3)c1=O | 2 | -1 | -5 | -2 | 19 | 3 | / | /
COc1ccc(C2=Nn3c(nnc3-c3ccccc3Cl)SC2)cc1OCC1CC1 | / | 8 | -2 | 4 | -9 | -3 | / | /
CC1CCN(S(=O)(=O)c2ccc(NC(=O)Cc3cccs3)cc2)CC1 | 1 | 1 | 0 | -8 | 33* | -7 | 44* | 1
CCc1ccc(/C=C/C(=O)c2c(C)cc(C)[nH]c2=O)cc1 | 7 | 1 | 10 | 1 | 29* | -6 | 48* | 29*
CC1(c2nnnn2-c2ccc3c(c2)OCCO3)CCC(=O)N1CCc1ccccc1F (centres undefined) | / | / | / | -6 | 3 | / | / | /
Cc1cccn2c(=O)c3cc(C(=O)NCc4ccco4)c(=N)n(CCc4ccccc4)c3nc12 | / | 16 | 17 | 1 | 16 | -18 | / | /
COc1ccccc1C(=O)/C=C/c1ccc(N2CCCCC2)c([N+](=O)[O-])c1 | 3 | 15 | 0 | 1 | 37* | 9 | 64* | 67*
O=C(CC(Nc1ccc(Cl)cc1Cl)C(=O)O)c1ccccc1 (centres undefined) | / | 2 | 3 | -4 | 78* | 2 | 16 | 80*
Cc1cccc(NC2=C/C(=N/S(=O)(=O)c3cccs3)c3ccccc3C2=O)c1 | 1 | / | 21 | -2 | 2 | 5 | / | /
O=[N+]([O-])/C=C/c1cn(Cc2ccccc2)c2ccccc12 | 1 | 3 | 83* | 9 | 31* | 6 | 101* | 99*
CCCCc1c(-c2cccc(Cl)c2)ncn1CCc1ccccc1OC | / | / | / | -10 | -7 | / | / | /
CNC[C@H](Cc1ccccc1)NC[C@@H](Cc1cccc2ccccc12)NCCc1ccc(C)cc1 | / | 23 | 98* | 19 | 39* | 0 | 5 | 14*
CCCCCCCCN1[C@@H](CC(=O)O)c2cc(C(F)(F)F)ccc2S1(=O)=O | / | 3 | -5 | 10 | 30* | 7 | 33* | 16*
O=C(c1ccc(Br)cc1)c1cc(-c2ccccn2)c(N2CCOCC2)s1 | 12 | 4 | -11 | 3 | 5 | 12 | / | /
O=C(NCc1ccc(F)cc1)c1cc(C2CCCCN2C(=O)CCCc2ccccc2)on1 (centres undefined) | / | / | / | -27 | 5 | / | / | /
O=C(/C=C/c1ccc(NC(=O)c2ccccc2-c2ccccc2C(=O)O)cc1)c1ccccc1 | / | 4 | 19 | 5 | 24* | 16 | 60* | 34*
